USP30 block: inhibitors of human USP30 deubiquitinase; purified USP30, Ub-rhodamine cleavage fluorescence; 47,000 compounds, 5.3% hits; inhibition, % at 25 µM
USP8 inh: human USP8 deubiquitinase inhibition | P40818 | purified USP8, Ub-rhodamine cleavage fluorescence, 30 min | inhibition, % at 20 µM | 47,000 compounds, 4.2% hits
USP17 block: inhibitors of human USP17 deubiquitinase; A8MUK1; 47,000 compounds, 6.5% hits; inhibition, % at 50 µM; purified USP17, Ub-rhodamine cleavage fluorescence, 3 h
USP28 inh: inhibitors of human USP28 deubiquitinase | Q96RU2 | purified USP28, Ub-rhodamine cleavage fluorescence, 30 min | inhibition, % at 25 µM | 47,000 compounds, 3% hits
A number is an active result; n = inactive; x = no result shown. Rows were chosen to be rich in hits. Some 13% of all compounds tested hit in one or more screens of this group. Rule as the data show it: active = inhibition above about 30%; inactive = the rest.

SMILES	USP30 block	USP8 inh	USP17 block	USP28 inh
CCC(=O)Nc1cccnc1-c1ccc(C(=O)Nc2ccc(C)cc2)cc1	n	n	x	n
Cn1c(SCC(=O)c2ccc3c(c2)OCCCO3)nnc1-c1ccc2ccccc2c1	49	n	n	31
COc1nc2c(c(-c3ccco3)c1C#N)Cc1cc(NC(C)=O)ccc1-2	n	66	39	n
CC(=O)NS(=O)(=O)c1ccc(NC(=O)/C=C/c2cn(-c3ccccc3)nc2-c2ccccc2)cc1	n	65	n	n
Cn1c(N2CCCC(C(=O)NCCN3CCCC3)C2)cc(=O)n(C)c1=O (stereo unspecified)	n	n	n	n
O=C(NC(Cc1c[nH]c2ccccc12)c1nc2ccccc2[nH]1)c1ccccc1 (stereo unspecified)	n	42	34	n
CN(C(=O)CSc1ncnc2c1sc1nc(N3CCOCC3)c3c(c12)CC(C)(C)OC3)c1ccccc1	n	n	n	n
Cc1nc2ccn(Cc3ccco3)c(=O)c2cc1C(=O)N1CCC(C)CC1	n	n	n	n
c1ccc2c(N3CCCC3)nnc(-c3nc(C4CC4)no3)c2c1	n	n	n	n
Cc1oc(CNS(=O)(=O)c2cccc(Cl)c2C)nc1C(=O)N1CCCC1	n	n	n	n
C=C1C=C(NCc2cccnc2)n2nc3nc(C)cc(C)c3c2N1	n	n	n	n
O=C(C[C@@H]1CCN2C[C@@H]1CCCOc1ccccc1CN(C(=O)Nc1ccccc1)CC2=O)N1CCOCC1	79	n	75	74
COc1ccc(C2CC(=O)N(CC(=O)Nc3ccc(NC(C)=O)cc3)c3ccccc3S2)cc1OC (stereo unspecified)	x	n	37	x
CN1CCCN(C(=O)c2ccc(C#N)cc2)c2nc3ccccc3nc21	n	n	n	n
O=c1[nH]c(-c2ccncc2)nc2c1CCN(Cc1ccc(Cl)cc1)C2	43	n	n	n
O=C(NCc1cccnc1)c1cnn2c(C(F)(F)F)cc(-c3ccccc3)nc12	64	n	n	n
COc1ccc2c(c1)[nH]c1c(=O)n(Cc3ccccc3)cnc12	73	n	71	n
CCN1C(=O)[C@H]2CN(Cc3cccnc3)C[C@H]2C12CCN(C(=O)NCc1ccccc1)CC2	n	n	n	n
COc1ccc(S(=O)(=O)NCCSc2ccccc2)cc1Br	37	n	n	n
O=C(N[C@H]1[C@H](O)[C@H](O)C[C@@H]1C1CCCCC1)c1cncnc1	n	n	n	n
Cc1ccc(Cl)cc1NC(=O)c1cc(-c2ccccn2)n[nH]1	n	n	73	n
Cc1ccc(NC(=O)c2cccc(-c3nc(-c4ccccc4)no3)c2)nc1	n	n	35	n
CN(C)C(=O)N1CCN(S(=O)(=O)c2ccccc2)CC2(CNC(=O)C2)C1 (stereo unspecified)	n	n	n	n
Cc1ccc2nc(CNc3ccc(F)cc3C)cc(=O)n2c1	n	93	85	52
COc1cc([C@@H]2c3cc4c(cc3[C@H](O)[C@H]3COC(=O)[C@@H]23)OCO4)cc(OC)c1OC	71	n	63	35
SMILES	USP30 block	USP8 inh	USP17 block	USP28 inh
Cc1noc(CCC(=O)N2CCC(C3CCCCN(CCc4ccccc4)C3=O)CC2)n1 (stereo unspecified)	n	n	n	n
CCCCOc1ccccc1C(=O)Nc1ccc(OCC)c2ncccc12	n	44	n	n
Cn1nccc1C(=O)N[C@@H]1C[C@@H](Oc2cccc(F)c2)[C@H](O)[C@H]1N1CCCC1	n	n	n	n
CC(C)COc1ccc(C(=O)Oc2ccc(-n3cnnn3)cc2)cc1	n	37.5	n	n
Cc1ccc(CN2C(=O)c3cc4ccccc4n3CC2(C)C(=O)NCc2ccccc2)o1 (stereo unspecified)	n	n	64	n
Cc1ccc(C)c(CNC(=O)C2CCN(c3cnc(N4CCOCC4)nc3)CC2)c1	n	n	n	n
CS(=O)(=O)N1CCN(Cc2ccc(=O)n(CC3CC3)c2)CC1	n	48.4	n	n
c1cc2c(cc1-c1nnc(C3(c4ccc5c(c4)OCO5)CCOCC3)o1)OCCO2	33.3	n	n	n
COc1ccc(CCNC(=O)Cn2c(=O)c3sccc3n(Cc3cc(=O)n4ccccc4n3)c2=O)cc1OC	n	n	n	n
c1ccc(-n2nnc(-c3noc(-c4ccncc4)n3)c2-c2ccncc2)cc1	n	n	n	n
Cc1cc(C(=O)N2CC[C@@H]3CN(CC(C)C)S(=O)(=O)[C@@H]3CC2)no1	n	n	n	n
COc1cccc(NC(=O)N2CCC3(CC2)C(=O)Nc2ccccc23)c1	n	n	n	n
C/C=C/C=C/CCc1c(O)cc(CC=C(C)C)c(O)c1C=O	n	n	45	n
O=C(CCn1c(=O)c2sccc2n(Cc2ccc([N+](=O)[O-])cc2)c1=O)NCc1ccccc1	50	61	52	n
Cn1ccnc1C(NC(=O)c1cnn(Cc2ccccc2)c1)c1ccc(F)cc1 (stereo unspecified)	n	n	n	n
COCCC(=O)NCc1ccc(-c2nc(C3CC3)ncc2-c2ccccn2)cc1	n	n	n	n
O=C(NC1CCCCC1)c1cccc(S(=O)(=O)N2CC(c3ccccc3)CC2=O)c1 (stereo unspecified)	31	n	n	n
Cc1ccc2nc(CN(C)c3ccccc3)cc(=O)n2c1	n	74	36	n
CC(C)OCCCN1C(=O)c2[nH]nc(-c3ccccc3O)c2C1c1cccc(Cl)c1 (stereo unspecified)	n	55	n	n
Cc1ccc(NC(=O)N2CCC3(CC2)NC(=O)C(CC(C)C)NC3=O)cc1 (stereo unspecified)	46.1	n	43.2	n
O=c1[nH]c(C2CCN(S(=O)(=O)c3ccc(S(=O)(=O)NC4CC4)cc3)CC2)nc2c1nnn2Cc1cccc(F)c1	n	n	n	n
Cc1ccc(NC(=O)c2cn(-c3ccc(S(=O)(=O)N4CCCC4)cn3)cn2)cc1	n	n	n	n
Cc1cc(NC(=O)c2ccc3c(=O)n4c(nc3c2)CCCCC4)no1	31	n	n	n
CN(C)S(=O)(=O)c1ccc(N2CCCC2)c(C(=O)Nc2ccc(-c3cn4ccsc4n3)cc2)c1	38.0	n	52.0	32.3
COc1ccc(NC2c3ccccc3C(=O)N2c2ccccn2)cc1 (stereo unspecified)	n	83	57	n
SMILES	USP30 block	USP8 inh	USP17 block	USP28 inh
CC1=C(c2ccc(C(C)C)cc2)S(=O)(=O)N(CC(=O)Nc2ccccc2C)C1=O	32	n	n	39
Cc1cccc(CN2CCCC(c3cnc(Nc4ncccn4)cn3)C2)n1 (stereo unspecified)	n	n	n	n
Cc1ccc(S(=O)(=O)N2CCC(C(=O)Nc3nnc(C)o3)CC2)c(C)c1	37.4	n	n	n
CC(C)c1cc(Nc2cccc(F)c2)n2nc(-c3cccnc3)nc2n1	53.1	n	34.3	n
COc1ccc(-c2nc(Cn3nnc(C(=O)Nc4ccc(C)c(C)c4)c3N)c(C)o2)cc1	n	n	80	n
CN1CCc2nc(N3CCN(C(=O)c4ccccc4)CC3)sc2C1	n	n	n	n
CN(C)C(=O)c1cccc(CN2CCCC2c2noc(C3CC3)n2)c1 (stereo unspecified)	n	n	n	n
Fc1ccc(Cl)cc1-c1nnc(-c2ccc(-n3ccnc3)nc2)o1	46.3	n	48.4	n
Cc1ccc(C2CN3C(=O)CN(C4CCCC4)C(=O)[C@]3(C)c3[nH]c4ccccc4c32)cc1 (stereo partly specified)	n	n	n	n
CCCNC(=O)c1cc2c(=O)n3cccc(C)c3nc2n1CCCOC	n	n	n	n
CC(C)CN1C[C@H]2CCN(C(=O)C3CCC3)CC[C@H]2S1(=O)=O	n	n	n	n

Screens as filed in PubChem BioAssay.
